Read-out in assay [1]: Urokinase-type plasminogen activator receptor (uPAR), PLAUR (gene 5329)
Nature of the assay: BSK_BE3C_uPAR: BioMAP Diversity Plus: BE3C Assay for Urokinase-type plasminogen activator receptor (uPAR) Biomarker Activity (AID 2283039).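 As to outcome: uPAR protein level measured by ELISA on the cells; cells exposed to compound for one day before measurement.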 The conditions noted are these: primary human bronchial epithelial cells; actives raise or lower the signal. Summed up:
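ELISA readout of uPAR on human lung primary bronchial epithelial cells, 24 h post-dosing. Bidirectional curve fit relative to DMSO vehicle baseline; gain or loss of signal both scored.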

Read-out in assay [2]: Interleukin-6 (IL6), IL6 (gene 3569)
As to the kind of experiment: BSK_CASM3C_IL6: BioMAP Diversity Plus: CASM3C Assay for Interleukin-6 (IL6) Biomarker Activity for (AID 2283040). The conditions noted are these: primary human coronary artery smooth muscle cells; actives raise or lower the signal.

Read-out in assay [3]: Tissue plasminogen activator (tPA), PLAT (gene 5327)
Nature of the assay: BSK_BE3C_tPA: BioMAP Diversity Plus: BE3C Assay for Tissue plasminogen activator (tPA) Biomarker Activity (AID 2283041).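 Also: tPA level quantified by ELISA one day after compound addition.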 The conditions noted are these: primary human bronchial epithelial cells; actives raise or lower the signal. The essentials: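 ELISA read-out of tPA on human primary bronchial epithelial cells, 24 h post-dosing; bidirectional fit vs DMSO negative control/baseline.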

Read-out in assay [4]: Interleukin-8 (IL8), CXCL8 (gene 3576)
As to the kind of experiment: BSK_CASM3C_IL8: BioMAP Diversity Plus: CASM3C Assay for Interleukin-8 (IL8) Biomarker Activity (AID 2283042).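 Also: IL-8 protein level quantified by ELISA.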 The conditions noted are these: primary human coronary artery smooth muscle cells; actives raise or lower the signal.

Read-out in assay [5]: Human Leukocyte Antigen - DR isotype (HLADR), HLA-DRA (gene 3122)
Nature of the assay: BSK_CASM3C_HLADR: BioMAP Diversity Plus: CASM3C Assay for Human Leukocyte Antigen - DR isotype (HLADR) Biomarker Activity (AID 2283043).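 Also: cell-surface HLA-DR protein level quantified by ELISA.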 The conditions noted are these: primary human coronary artery smooth muscle cells; actives raise or lower the signal.

Read-out in assay [6]: Macrophage colony-stimulating factor (MCSF), CSF1 (gene 1435)
Nature of the assay: BSK_CASM3C_MCSF: BioMAP Diversity Plus: CASM3C Assay for Macrophage colony-stimulating factor (MCSF) Biomarker Activity (AID 2283044).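 Also: M-CSF protein amount quantified by ELISA after 24 h exposure.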 The conditions noted are these: primary human coronary artery smooth muscle cells; actives raise or lower the signal.

Read-out in assay [7]: Low-density lipoprotein receptor (LDLR), LDLR (gene 3949)
As to the kind of experiment: BSK_CASM3C_LDLR: BioMAP Diversity Plus: CASM3C Assay for Low-density lipoprotein receptor (LDLR) Biomarker Activity (AID 2283045).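 Also: LDLR protein level on the cell surface quantified by ELISA.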 The conditions noted are these: primary human coronary artery smooth muscle cells; actives raise or lower the signal.

Read-out in assay [8]: Monocyte Chemoattractant Protein-1 (MCP1), CCL2 (gene 6347)
As to the kind of experiment: BSK_CASM3C_MCP1: BioMAP Diversity Plus: CASM3C Assay for Monocyte Chemoattractant Protein-1 (MCP1) Biomarker Activity (AID 2283046).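 Also: MCP-1 level quantified by ELISA 24 h after dosing.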 The conditions noted are these: primary human coronary artery smooth muscle cells; actives raise or lower the signal.

The nature of assay [9]: BSK_CASM3C_Proliferation: Cell Proliferation Assessment in the BioMAP Diversity Plus: CASM3C Assay (AID 2283047).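 Also: sulforhodamine B total protein stain as relative cell number at 560 nm; sub-confluent cells exposed 48 h before staining; fitted both ways against DMSO so gain or loss of cell number.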 The conditions noted are these: primary human coronary artery smooth muscle cells.
Read-out in assay [10]: Monokine induced gamma interferon (MIG), CXCL9 (gene 4283)
As to the kind of experiment: BSK_CASM3C_MIG: BioMAP Diversity Plus: CASM3C Assay for Monokine induced gamma interferon (MIG) Biomarker Activity (AID 2283048).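 Also: MIG protein level measured by ELISA.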 The conditions noted are these: primary human coronary artery smooth muscle cells; actives raise or lower the signal.

Read-out in assay [11]: serum amyloid A (SAA), SAA1 (gene 6288)
Nature of the assay: BSK_CASM3C_SAA: BioMAP Diversity Plus: CASM3C Assay for serum amyloid A (SAA) Biomarker Activity (AID 2283049).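 Also: SAA protein level quantified by ELISA.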 The conditions noted are these: primary human coronary artery smooth muscle cells; actives raise or lower the signal.

Assay [12] in a line: BSK_CASM3C_SRB: Viability Assessment in the BioMAP Diversity Plus: CASM3C Assay (AID 2283050).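 Also: cells exposed to compound for 24 h.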 The conditions noted are these: primary human coronary artery smooth muscle cells.
Read-out in assay [13]: Thrombomodulin, THBD (gene 7056)
Nature of the assay: BSK_CASM3C_Thrombomodulin: BioMAP Diversity Plus: CASM3C Assay for Thrombomodulin Biomarker Activity (AID 2283051).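 Also: thrombomodulin protein level measured by ELISA 24 h after dosing.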 The conditions noted are these: primary human coronary artery smooth muscle cells; actives raise or lower the signal.

Read-out in assay [14]: Tissue Factor, F3 (gene 2152)
As to the kind of experiment: BSK_CASM3C_TissueFactor: BioMAP Diversity Plus: CASM3C Assay for Tissue Factor Biomarker Activity (AID 2283052).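 Also: cell surface tissue factor protein level read by ELISA.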 The conditions noted are these: primary human coronary artery smooth muscle cells; actives raise or lower the signal.

Read-out in assay [15]: Interferon-gamma inducible Protein 10 (IP10), CXCL10 (gene 3627)
Nature of the assay: BSK_hDFCGF_IP10: BioMAP Diversity Plus: hDFCGF Assay for Interferon-gamma inducible Protein 10 (IP10) Biomarker Activity (AID 2283053). The conditions noted are these: primary human foreskin fibroblasts; actives raise or lower the signal. Summed up:
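ELISA read-out of IP-10 (CXCL10) from primary human skin fibroblasts, 24 h after compound addition. Gain or loss of signal versus DMSO baseline, bidirectional curve fitting.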

Read-out in assay [16]: Urokinase-type plasminogen activator receptor (uPAR), PLAUR (gene 5329)
Nature of the assay: BSK_CASM3C_uPAR: BioMAP Diversity Plus: CASM3C Assay for Urokinase-type plasminogen activator receptor (uPAR) Biomarker Activity (AID 2283054).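 Also: cell-surface uPAR protein level quantified by ELISA.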 The conditions noted are these: primary human coronary artery smooth muscle cells; actives raise or lower the signal.

Read-out in assay [17]: Vascular cell adhesion molecule 1 (VCAM1), VCAM1 (gene 7412)
As to the kind of experiment: BSK_CASM3C_VCAM1: BioMAP Diversity Plus: CASM3C Assay for Vascular cell adhesion molecule 1 (VCAM1) Biomarker Activity (AID 2283055).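 Also: VCAM-1 protein level quantified by ELISA on the cells.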 The conditions noted are these: primary human coronary artery smooth muscle cells; actives raise or lower the signal.

Read-out in assay [18]: Epidermal growth factor receptor (EGFR), EGFR (gene 1956)
Nature of the assay: BSK_hDFCGF_EGFR: BioMAP Diversity Plus: hDFCGF Assay for Epidermal growth factor receptor (EGFR) Biomarker Activity (AID 2283057). The conditions noted are these: primary human foreskin fibroblasts; actives raise or lower the signal. The essentials:
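ELISA readout of EGFR on human dermal fibroblasts (primary foreskin cells), 24 h post-dosing; bidirectional curve fit vs DMSO baseline, gain or loss of signal scored.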

Read-out in assay [19]: Interleukin-8 (IL8), CXCL8 (gene 3576)
Nature of the assay: BSK_hDFCGF_IL8: BioMAP Diversity Plus: hDFCGF Assay for Interleukin-8 (IL8) Biomarker Activity (AID 2283058). The conditions noted are these: primary human foreskin fibroblasts; actives raise or lower the signal. The essentials: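 Primary human foreskin fibroblasts (hDFCGF system) dosed with chemical; IL-8 measured by ELISA 24 hours later. Bidirectional curve fitting relative to DMSO baseline; cytotoxicity tracked in parallel cultures by SRB total protein staining.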

Each structure is given as a SMILES string. The source made the active and inactive calls. The calls were made as follows: active = hit-call score of the fitted dose curve at least 0.9, where 1 is the maximum; inactive = score below 0.9.

Regarding `Cc1ccc(N=CN(C)C=Nc2ccc(C)cc2C)c(C)c1`, the outcome in [1], in assay [3], in [4], in [5], in assay [7] and in [8] was inactive. Also, the outcome in assay [10], in [14], in assay [16], in [17] and in assay [18] was inactive. Besides, the AC50 in [2] is 30.9 µM (active); in [6], 29.6 µM (active); in [9], 30.4 µM (active); in assay [11] it was 28.7 µM (active); in assay [12], 28.5 µM (active); in assay [13], 31.6 µM (active). For the same molecule, the figures for the AC50 in assay [15] and in assay [19] were 29.1 µM (active) and 36.1 µM (active), respectively.

`Cc1cnc(C2=NC(C)(C(C)C)C(=O)N2)c(C(=O)O)c1` (stereo not drawn): the result in [1], in assay [2], in assay [3], in assay [4], in assay [5] and in [6] was inactive. Moreover, the result in [7], in assay [8], in assay [9], in assay [10], in assay [11] and in [12] was inactive. The result in assay [13], in assay [14], in assay [15], in [16], in [17] and in [18] was inactive. Besides, the outcome in assay [19] was inactive.

`N#Cc1c(Cl)cccc1Cl`: the outcome in assay [1], in [2], in [3], in [4], in assay [5] and in assay [6] was inactive. Besides, the result in [7], in [8], in assay [9], in assay [10], in assay [11] and in [12] was inactive. In addition, the result in assay [13], in assay [14], in [15], in assay [16], in [17] and in assay [18] was inactive. For the same molecule, the outcome in assay [19] was inactive.

Consider `N#CN=C1SCCN1Cc1ccc(Cl)nc1`, for which the outcome in [1], in assay [2], in [3], in assay [4], in assay [5] and in assay [6] was inactive. For the same molecule, the outcome in assay [7], in [8], in [9], in [10], in [11] and in [12] was inactive. Further, the outcome in assay [13], in [14], in [15], in assay [16], in [17] and in [18] was inactive. In addition, the result in [19] was inactive.

As to `COC(=O)NS(=O)(=O)c1ccc(N)cc1`, the outcome in assay [1], in [2], in assay [3], in assay [4], in assay [5] and in assay [6] was inactive. The outcome in assay [7], in [8], in assay [9], in assay [10], in assay [11] and in assay [12] was inactive. The result in assay [13], in [14], in assay [15], in assay [16], in assay [17] and in [18] was inactive. In addition, the result in assay [19] was inactive.

With `CC(C)N1C(=O)N(c2ccccc2)CSC1=NC(C)(C)C`, the AC50 in [1] is 33.7 µM (active); in [9] it was 30 µM (active); in [13] it was 27.3 µM (active); in [15], 15.7 µM (active). Further, the outcome in assay [2], in [3], in [4], in [5], in assay [6] and in assay [7] was inactive. In addition, the result in assay [8], in assay [10], in [11], in assay [12], in assay [14] and in assay [16] was inactive. Moreover, the result in assay [17], in assay [18] and in assay [19] was inactive.

Consider `CCN(CC)c1nc(C)cc(OP(=S)(OC)OC)n1`, for which the result in [1], in assay [2], in [3], in [4], in [6] and in assay [7] was inactive. In addition, the result in [8], in assay [9], in assay [10], in assay [11], in assay [12] and in assay [14] was inactive. The result in assay [16], in assay [17], in [18] and in assay [19] was inactive. The values for the AC50 in assay [5], in assay [13] and in assay [15] were 11.8 µM (active), 20 µM (active) and 20 µM (active), respectively.
